# Test results reported in PMC5540273 (PLoS ONE, 2017).
# Where “and” joins values, the source holds several entries; their conditions need not be identical. Identical values can stand only once. Like-named read-outs stand apart in the source and are kept apart here.
# Assays:
# KIT-autoinhibited = conditions: concentration: 1 μM, replicates: in singlicate, n = 1
# KIT = conditions: concentration: 1 μM, replicates: in singlicate, n = 1
# LATS1 = conditions: concentration: 1 μM, replicates: in singlicate, n = 1
# LATS2 = conditions: concentration: 1 μM, replicates: in singlicate, n = 1
# LCK = conditions: concentration: 1 μM, replicates: in singlicate, n = 1
# LIMK1 = conditions: concentration: 1 μM, replicates: in singlicate, n = 1
# LIMK2 = conditions: concentration: 1 μM, replicates: in singlicate, n = 1
# LKB1 = tested on: T1, LKB1; conditions: concentration: 1 μM, replicates: in singlicate, n = 1
# T1 construct: gene STK11
# LOK = tested on: T2, LOK; conditions: concentration: 1 μM, replicates: in singlicate, n = 1
# T2 construct: gene STK10
# LRRK2 = conditions: concentration: 1 μM, replicates: in singlicate, n = 1
# LTK = conditions: concentration: 1 μM, replicates: in singlicate, n = 1
# LYN = conditions: concentration: 1 μM, replicates: in singlicate; n = 1
# LZK = tested on: T3, LZK; conditions: concentration: 1 μM, replicates: in singlicate, n = 1
# T3 construct: gene MAP3K13
# MAK = conditions: concentration: 1 μM, replicates: in singlicate, n = 1
# MAP3K15 = conditions: concentration: 1 μM, replicates: in singlicate, n = 1
# MAP3K1 = conditions: concentration: 1 μM, replicates: in singlicate, n = 1
# MAP3K2 = conditions: concentration: 1 μM, replicates: in singlicate, n = 1
# MAP3K3 = conditions: concentration: 1 μM, replicates: in singlicate, n = 1
# MAP3K4 = conditions: concentration: 1 μM, replicates: in singlicate, n = 1
# MAP4K2 = conditions: concentration: 1 μM, replicates: in singlicate, n = 1
# 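Also: KINOMEscan kinase panel screen.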
smiles,measurement,setting,value
Fc1ccc(-c2ncn(CCCN3CCOCC3)c2-c2cccnc2)cc1 [SB-211743],%Inh,KIT-autoinhibited,18%
same,%Inh,KIT,2%
same,%Inh,LATS1,9%
same,%Inh,LATS2,0%
same,%Inh,LCK,20%
same,%Inh,LIMK1,9%
same,%Inh,LIMK2,0%
same,%Inh,LKB1,46%
same,%Inh,LOK,14%
same,%Inh,LRRK2,0%
same,%Inh,LTK,18%
same,%Inh,LYN,0%
same,%Inh,LZK,0%
same,%Inh,MAK,15%
same,%Inh,MAP3K15,0%
same,%Inh,MAP3K1,7%
same,%Inh,MAP3K2,28%
same,%Inh,MAP3K3,0%
same,%Inh,MAP3K4,0%
same,%Inh,MAP4K2,0%
Cc1nnc(-c2ccc(C)c(-c3ccc(C(=O)Nc4ccc(NS(C)(=O)=O)cc4)cc3)c2)o1 [GW702865],%Inh,KIT-autoinhibited,0%
same,%Inh,KIT,58%
same,%Inh,LATS1,0%
same,%Inh,LATS2,1%
same,%Inh,LCK,17%
same,%Inh,LIMK1,0%
same,%Inh,LIMK2,0%
same,%Inh,LKB1,26%
same,%Inh,LOK,6%
same,%Inh,LRRK2,0%
same,%Inh,LTK,3%
same,%Inh,LYN,25%
same,%Inh,LZK,21%
same,%Inh,MAK,35%
same,%Inh,MAP3K15,0%
same,%Inh,MAP3K1,0%
same,%Inh,MAP3K2,0%
same,%Inh,MAP3K3,0%
same,%Inh,MAP3K4,19%
same,%Inh,MAP4K2,0%
NS(=O)(=O)c1cccc(-c2ccc3ncc(N4CCOCC4)nc3c2)c1 [GSK1535721],%Inh,KIT-autoinhibited,15%
same,%Inh,KIT,14%
same,%Inh,LATS1,0%
same,%Inh,LATS2,9%
same,%Inh,LCK,0%
same,%Inh,LIMK1,0%
same,%Inh,LIMK2,15%
same,%Inh,LKB1,3%
same,%Inh,LOK,0%
same,%Inh,LRRK2,0%
same,%Inh,LTK,8%
same,%Inh,LYN,0%
same,%Inh,LZK,23%
same,%Inh,MAK,8%
same,%Inh,MAP3K15,0%
same,%Inh,MAP3K1,0%
same,%Inh,MAP3K2,0%
same,%Inh,MAP3K3,0%
same,%Inh,MAP3K4,0%
same,%Inh,MAP4K2,4%
N#Cc1ccc(-c2cc(-c3c[nH]nc3-c3ccccn3)ccn2)cc1 [GW693028],%Inh,KIT-autoinhibited,5%
same,%Inh,KIT,6%
same,%Inh,LATS1,0%
same,%Inh,LATS2,0%
same,%Inh,LCK,0%
same,%Inh,LIMK1,16%
same,%Inh,LIMK2,3%
same,%Inh,LKB1,0%
same,%Inh,LOK,0%
same,%Inh,LRRK2,44%
same,%Inh,LTK,0%
same,%Inh,LYN,0%
same,%Inh,LZK,0%
same,%Inh,MAK,21%
same,%Inh,MAP3K15,0%
same,%Inh,MAP3K1,6%
same,%Inh,MAP3K2,0%
same,%Inh,MAP3K3,0%
same,%Inh,MAP3K4,24%
same,%Inh,MAP4K2,0%
O=C1Cc2cc(Nc3nc(NCc4cccc(S(=O)(=O)C(F)(F)F)c4)ncc3C(F)(F)F)ccc2N1,%Inh,KIT-autoinhibited,0%
same,%Inh,KIT,16%
same,%Inh,LATS1,11%
same,%Inh,LATS2,0%
same,%Inh,LCK,0%
same,%Inh,LIMK1,1%
same,%Inh,LIMK2,9%
same,%Inh,LKB1,0%
same,%Inh,LOK,1%
same,%Inh,LRRK2,11%
same,%Inh,LTK,6%
same,%Inh,LYN,0%
same,%Inh,LZK,25%
same,%Inh,MAK,15%
same,%Inh,MAP3K15,21%
same,%Inh,MAP3K1,2%
same,%Inh,MAP3K2,12%
same,%Inh,MAP3K3,0%
same,%Inh,MAP3K4,6%
same,%Inh,MAP4K2,0%
CC(C)(CN)c1nc(-c2ccc(Cl)c(O)c2)c(-c2ccncc2)[nH]1.O=C(O)C(F)(F)F [SB-477794],%Inh,KIT-autoinhibited,0%
same,%Inh,KIT; 1 µM,66% and 58%
same,%Inh,LATS1; 1 µM,7% and 39%
same,%Inh,LATS2; 1 µM,86% and 89%
same,%Inh,LCK,99.2%
same,%Inh,LIMK1; 1 µM,0% and 2%
same,%Inh,LIMK2,0%
same,%Inh,LKB1; 1 µM,0% and 31%
same,%Inh,LOK; 1 µM,99.1% and 98.2%
same,%Inh,LRRK2,0%
same,%Inh,LTK; 1 µM,18% and 30%
same,%Inh,LYN,91.1%
same,%Inh,LZK; 1 µM,49% and 47%
same,%Inh,MAK; 1 µM,41% and 0%
same,%Inh,MAP3K15,0%
same,%Inh,MAP3K1; 1 µM,22% and 7%
same,%Inh,MAP3K2; 1 µM,43% and 35%
same,%Inh,MAP3K3,0%
same,%Inh,MAP3K4; 1 µM,0% and 13%
same,%Inh,MAP4K2,0%
COc1ccc(Nc2ncc(C#N)c(Nc3ccccc3C(N)=O)n2)cc1N1CCN(C)CC1.Cl [GSK1558669],%Inh,KIT-autoinhibited,96.1%
same,%Inh,KIT,99.9%
same,%Inh,LATS1,78%
same,%Inh,LATS2,98.9%
same,%Inh,LCK,100%
same,%Inh,LIMK1,85%
same,%Inh,LIMK2,93.4%
same,%Inh,LKB1,58%
same,%Inh,LOK,99%
same,%Inh,LRRK2,98.8%
same,%Inh,LTK,89%
same,%Inh,LYN,93.9%
same,%Inh,LZK,97.5%
same,%Inh,MAK,66%
same,%Inh,MAP3K15,73%
same,%Inh,MAP3K1,38%
same,%Inh,MAP3K2,99.2%
same,%Inh,MAP3K3,99.8%
same,%Inh,MAP3K4,99.9%
same,%Inh,MAP4K2,98.8%
NCCNS(=O)(=O)c1ccc(-c2ccnc3[nH]ccc23)cc1 [GSK977617],%Inh,KIT-autoinhibited; 1 µM,0% and 21%
same,%Inh,KIT; 1 µM,44% and 28%
same,%Inh,LATS1; 1 µM,75% and 70%
same,%Inh,LATS2; 1 µM,95.8% and 95.9%
same,%Inh,LCK; 1 µM,38% and 3%
same,%Inh,LIMK1,0%
same,%Inh,LIMK2; 1 µM,6% and 12%
same,%Inh,LKB1; 1 µM,0% and 2%
same,%Inh,LOK; 1 µM,12% and 0%
same,%Inh,LRRK2; 1 µM,17% and 0%
same,%Inh,LTK; 1 µM,37% and 0%
same,%Inh,LYN,0%
same,%Inh,LZK; 1 µM,22% and 3%
same,%Inh,MAK,0%
same,%Inh,MAP3K15; 1 µM,4% and 0%
same,%Inh,MAP3K1; 1 µM,8% and 11%
same,%Inh,MAP3K2; 1 µM,83% and 72%
same,%Inh,MAP3K3; 1 µM,63% and 56%
same,%Inh,MAP3K4; 1 µM,0% and 21%
same,%Inh,MAP4K2; 1 µM,47% and 38%
CCn1cnc2c(N)ncnc21 [GW345098],%Inh,KIT-autoinhibited,7%
same,%Inh,KIT,20%
same,%Inh,LATS1,0%
same,%Inh,LATS2,21%
same,%Inh,LCK,5%
same,%Inh,LIMK1,26%
same,%Inh,LIMK2,27%
same,%Inh,LKB1,26%
same,%Inh,LOK,25%
same,%Inh,LRRK2,0%
same,%Inh,LTK,16%
same,%Inh,LYN,0%
same,%Inh,LZK,3%
same,%Inh,MAK,0%
same,%Inh,MAP3K15,6%
same,%Inh,MAP3K1,18%
same,%Inh,MAP3K2,9%
same,%Inh,MAP3K3,20%
same,%Inh,MAP3K4,11%
same,%Inh,MAP4K2,19%
O=C(Nc1n[nH]c2cc(-c3cccc(F)c3)ccc12)C1CC1 [SB-735464],%Inh,KIT-autoinhibited,1%
same,%Inh,KIT,33%
same,%Inh,LATS1,0%
same,%Inh,LATS2,18%
same,%Inh,LCK,3%
same,%Inh,LIMK1,0%
same,%Inh,LIMK2,0%
same,%Inh,LKB1,0%
same,%Inh,LOK,6%
same,%Inh,LRRK2,0%
same,%Inh,LTK,0%
same,%Inh,LYN,9%
same,%Inh,LZK,2%
same,%Inh,MAK,3%
same,%Inh,MAP3K15,48%
same,%Inh,MAP3K1,22%
same,%Inh,MAP3K2,5%
same,%Inh,MAP3K3,10%
same,%Inh,MAP3K4,24%
same,%Inh,MAP4K2,6%
